From PubChem BioAssay (NCI)
This is part of a sample that, as a whole, favours compounds with a hit. Of some 83,000 tested, about 20% had one in any assay.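 The test compound was applied at a single concentration to cells in 96-well plates for 48 hours, and percent growth was recorded.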 Calls of active or inactive are those of the source. Rule for the calls: active = growth percent below 10; inactive = the rest.

Tests used:
Experiment in all cases: NCI-60 one-dose screen, 48 h (100 = growth as untreated, 0 = no growth, -100 = all killed)
Settings in all cases: 10 µM
NCI-H23 lung = tested on: NCI-H23 lung
NCI-H226 lung = tested on: NCI-H226 lung
NCI-H322M lung = tested on: NCI-H322M lung
HOP-62 NSCLC = tested on: HOP-62 NSCLC
NCI-H460 lung = tested on: NCI-H460 lung
HOP-92 NSCLC = tested on: HOP-92 NSCLC
NCI-H522 lung = tested on: NCI-H522 lung
A549/ATCC NSCLC = tested on: A549/ATCC NSCLC
786-0 renal = tested on: 786-0 renal
COLO 205 colon = tested on: COLO 205 colon

Measured: growth

Oc1ccc(N=Nc2ccc(Br)cc2)c(O)c1
inactive: NCI-H23 lung 19.6% | NCI-H226 lung 83.6% | NCI-H322M lung 67% | HOP-62 NSCLC 27.5% | HOP-92 NSCLC 64.3% | A549/ATCC NSCLC 12.5% | 786-0 renal 15.6% | COLO 205 colon 129%
active: NCI-H460 lung 8.13% | NCI-H522 lung -32.1%

O=C(CCNNC(=O)c1ccncc1)NCc1ccccc1
inactive: NCI-H23 lung 95.8% | NCI-H226 lung 90.7% | NCI-H322M lung 110% | HOP-62 NSCLC 98.3% | NCI-H460 lung 102% | HOP-92 NSCLC 97.8% | NCI-H522 lung 58.2% | A549/ATCC NSCLC 104% | 786-0 renal 107%

CN(C)CCC(=O)c1ccc(O)cc1
inactive: NCI-H23 lung 97% | NCI-H226 lung 99% | NCI-H322M lung 106% | HOP-62 NSCLC 107% | NCI-H460 lung 103% | HOP-92 NSCLC 98.5% | NCI-H522 lung 102% | A549/ATCC NSCLC 103% | 786-0 renal 108%

CCOC(=O)c1ccc(Nc2sc(C(=O)c3cccc([N+](=O)[O-])c3)c(N)c2C#N)cc1
inactive: NCI-H23 lung 34.2% | NCI-H226 lung 41% | NCI-H322M lung 55% | HOP-62 NSCLC 27.3% | HOP-92 NSCLC 43% | A549/ATCC NSCLC 48.3% | 786-0 renal 24.7%
active: NCI-H460 lung 4.75% | NCI-H522 lung 5.23%

CCCCNC1(C#N)CCN(Cc2ccccc2)CC1
inactive: NCI-H23 lung 86.8% | NCI-H226 lung 104% | NCI-H322M lung 98.8% | HOP-62 NSCLC 87% | NCI-H460 lung 110% | HOP-92 NSCLC 90.4% | NCI-H522 lung 84.9% | A549/ATCC NSCLC 110% | 786-0 renal 84.5%

Nc1ccccc1C(=O)Nc1ccc(Cl)cc1Cl
inactive: NCI-H23 lung 92.6% | NCI-H226 lung 96.1% | NCI-H322M lung 106% | HOP-62 NSCLC 86.6% | NCI-H460 lung 104% | HOP-92 NSCLC 67.2% | NCI-H522 lung 78.5% | A549/ATCC NSCLC 102% | 786-0 renal 107%

CCCCNC(=O)C(=O)NCCCC
inactive: NCI-H23 lung 105% | NCI-H226 lung 106% | NCI-H322M lung 104% | HOP-62 NSCLC 108% | NCI-H460 lung 115% | HOP-92 NSCLC 104% | NCI-H522 lung 112% | A549/ATCC NSCLC 111% | 786-0 renal 101% | COLO 205 colon 117%

COc1ccc2c(c1)CCc1c-2n[nH]c1-c1[nH]nc2c1CCc1cc(OC)ccc1-2
inactive: NCI-H23 lung 75.4% | NCI-H226 lung 82.7% | NCI-H322M lung 90.5% | HOP-62 NSCLC 66% | NCI-H460 lung 53.5% | HOP-92 NSCLC 84.6% | NCI-H522 lung 34% | A549/ATCC NSCLC 79% | 786-0 renal 64.7% | COLO 205 colon 67.8%

CC(=O)Oc1ccc(Br)cc1C(=O)O
inactive: NCI-H23 lung 98.6% | NCI-H226 lung 99% | NCI-H322M lung 101% | HOP-62 NSCLC 86.9% | NCI-H460 lung 106% | HOP-92 NSCLC 97.8% | NCI-H522 lung 91.4% | A549/ATCC NSCLC 103% | 786-0 renal 97.4%

N#CCc1ccc([N+](=O)[O-])cc1
inactive: NCI-H23 lung 98.5% | NCI-H226 lung 98.2% | NCI-H322M lung 99.1% | HOP-62 NSCLC 90.7% | NCI-H460 lung 102% | HOP-92 NSCLC 92.7% | NCI-H522 lung 101% | A549/ATCC NSCLC 96.6% | 786-0 renal 106% | COLO 205 colon 105%

COc1cc(C(=O)N/N=C/c2cccc([N+](=O)[O-])c2)cc(OC)c1OC
inactive: NCI-H23 lung 61.7% | NCI-H226 lung 77.8% | NCI-H322M lung 87.2% | HOP-62 NSCLC 77.1% | NCI-H460 lung 18.5% | HOP-92 NSCLC 70.7% | NCI-H522 lung 19.6% | A549/ATCC NSCLC 65.7% | 786-0 renal 78.2% | COLO 205 colon 30.2%

Nc1ccc(CC(=O)O)c(N)c1
inactive: NCI-H23 lung 92.3% | NCI-H226 lung 92% | NCI-H322M lung 97.6% | HOP-62 NSCLC 102% | NCI-H460 lung 103% | HOP-92 NSCLC 94.5% | NCI-H522 lung 99.3% | A549/ATCC NSCLC 99.7% | 786-0 renal 107%

CCOC(=O)/C(=C/c1ccc(OC)cc1)N(CC)CC
inactive: NCI-H23 lung 96.3% | NCI-H226 lung 97% | NCI-H322M lung 105% | HOP-62 NSCLC 103% | NCI-H460 lung 103% | HOP-92 NSCLC 81.4% | NCI-H522 lung 94.1% | A549/ATCC NSCLC 101% | 786-0 renal 103% | COLO 205 colon 115%

O=C(O)C(c1ccccc1)C(O)c1ccccc1 (stereo unspecified)
inactive: NCI-H23 lung 104% | NCI-H226 lung 77.8% | NCI-H322M lung 97.6% | HOP-62 NSCLC 101% | NCI-H460 lung 106% | HOP-92 NSCLC 93% | NCI-H522 lung 96.1% | A549/ATCC NSCLC 90.8% | 786-0 renal 107%

Cc1ccc(/C=C2\SC(=S)N(c3ccc(F)cc3)C2=O)o1
inactive: NCI-H23 lung 88.3% | NCI-H226 lung 72.4% | NCI-H322M lung 90.2% | HOP-62 NSCLC 83.1% | NCI-H460 lung 33.7% | HOP-92 NSCLC 87.6% | NCI-H522 lung 70.6% | A549/ATCC NSCLC 87.5% | 786-0 renal 40.2% | COLO 205 colon 92.4%

O=c1c2ccccc2c(Br)c(Br)c2ccccc12
inactive: NCI-H23 lung 78.1% | NCI-H226 lung 74.2% | NCI-H322M lung 119% | HOP-62 NSCLC 112% | NCI-H460 lung 116% | HOP-92 NSCLC 83.7% | A549/ATCC NSCLC 95.1% | 786-0 renal 84.3% | COLO 205 colon 55%
active: NCI-H522 lung -33.9%

Cc1cc(C)c(N)c(S(=O)(=O)O)c1
inactive: NCI-H23 lung 92% | NCI-H226 lung 96.4% | NCI-H322M lung 108% | HOP-62 NSCLC 91.8% | NCI-H460 lung 102% | HOP-92 NSCLC 99% | NCI-H522 lung 97% | A549/ATCC NSCLC 114% | 786-0 renal 97.2%

Cc1cccc(C(=O)N(C(C)C)C(C)C)c1
inactive: NCI-H23 lung 102% | NCI-H226 lung 87.7% | NCI-H322M lung 104% | HOP-62 NSCLC 86.4% | NCI-H460 lung 99.2% | HOP-92 NSCLC 79.6% | NCI-H522 lung 79.9% | A549/ATCC NSCLC 86.3% | 786-0 renal 99.7%

N#Cc1c(N)sc(=S)c2c1CCCC2
inactive: NCI-H23 lung 101% | NCI-H226 lung 104% | NCI-H322M lung 123% | HOP-62 NSCLC 104% | NCI-H460 lung 115% | HOP-92 NSCLC 103% | NCI-H522 lung 102% | A549/ATCC NSCLC 105% | 786-0 renal 104% | COLO 205 colon 111%

CC1(C)N=C(N)N=C(N)N1c1cccc(Br)c1
inactive: NCI-H23 lung 20.8% | NCI-H226 lung 58.8% | NCI-H322M lung 46.9% | HOP-62 NSCLC 15.4% | NCI-H460 lung 18.2% | HOP-92 NSCLC 83% | NCI-H522 lung 52.5% | A549/ATCC NSCLC 30.6% | 786-0 renal 10.3%

CC1(C)N=C(N)N=C(N)N1c1ccc(Cl)cc1
inactive: NCI-H23 lung 37.2% | NCI-H226 lung 76.1% | NCI-H322M lung 59.2% | HOP-62 NSCLC 36.9% | NCI-H460 lung 18.3% | HOP-92 NSCLC 132% | NCI-H522 lung 46.6% | A549/ATCC NSCLC 27.4% | 786-0 renal 17.7%

[O-][N+](=Nc1cccc(Cl)c1)c1cccc(Cl)c1
inactive: NCI-H23 lung 94.5% | NCI-H226 lung 114% | NCI-H322M lung 95.9% | HOP-62 NSCLC 107% | NCI-H460 lung 99% | HOP-92 NSCLC 94.1% | NCI-H522 lung 148% | A549/ATCC NSCLC 95.1% | 786-0 renal 109% | COLO 205 colon 116%

CCCNC(=O)c1ccc(S(N)(=O)=O)cc1
inactive: NCI-H23 lung 118% | NCI-H226 lung 108% | NCI-H322M lung 121% | HOP-62 NSCLC 82.8% | NCI-H460 lung 108% | HOP-92 NSCLC 88.9% | NCI-H522 lung 115% | A549/ATCC NSCLC 112% | 786-0 renal 75.4% | COLO 205 colon 132%

O=c1cc(-c2ccccc2)[nH]c2c1CCCC2
active: NCI-H460 lung 7.59% | COLO 205 colon -10.1%
inactive: NCI-H23 lung 32.1% | NCI-H226 lung 54.3% | NCI-H322M lung 50.8% | HOP-62 NSCLC 28.8% | HOP-92 NSCLC 46.7% | NCI-H522 lung 13.6% | A549/ATCC NSCLC 36.6% | 786-0 renal 36.4%

CCS(=O)(=O)CCCl
inactive: NCI-H23 lung 101% | NCI-H226 lung 114% | NCI-H322M lung 97.1% | HOP-62 NSCLC 105% | NCI-H460 lung 109% | HOP-92 NSCLC 92.3% | NCI-H522 lung 90% | A549/ATCC NSCLC 97.4% | 786-0 renal 105% | COLO 205 colon 126%

C=C1CC/C=C(\C)C(=O)C[C@@H]2[C@@H]1CC2(C)C
inactive: NCI-H23 lung 107% | NCI-H226 lung 107% | NCI-H322M lung 119% | HOP-62 NSCLC 119% | NCI-H460 lung 107% | HOP-92 NSCLC 88.4% | NCI-H522 lung 85.3% | A549/ATCC NSCLC 109% | 786-0 renal 104% | COLO 205 colon 110%

COC(=O)/C=C1\Sc2cc(F)ccc2NC1=O
inactive: NCI-H23 lung 95.7% | NCI-H226 lung 101% | NCI-H322M lung 100% | HOP-62 NSCLC 96.5% | NCI-H460 lung 112% | HOP-92 NSCLC 82.4% | NCI-H522 lung 107% | A549/ATCC NSCLC 95.7% | 786-0 renal 94.3%

NC(=O)N/N=C\c1ccco1
inactive: NCI-H23 lung 108% | NCI-H226 lung 102% | NCI-H322M lung 94.1% | HOP-62 NSCLC 112% | NCI-H460 lung 117% | HOP-92 NSCLC 102% | NCI-H522 lung 92.1% | A549/ATCC NSCLC 110% | 786-0 renal 104% | COLO 205 colon 119%

C/C(=C\c1cc(Cl)ccc1OCC(=O)O)[N+](=O)[O-]
inactive: NCI-H23 lung 96.2% | NCI-H226 lung 108% | NCI-H322M lung 118% | HOP-62 NSCLC 103% | NCI-H460 lung 123% | HOP-92 NSCLC 101% | NCI-H522 lung 75.6% | A549/ATCC NSCLC 92% | 786-0 renal 117% | COLO 205 colon 115%

O=C(c1ccc(Cl)cc1)c1ccccc1Cl
inactive: NCI-H23 lung 91.2% | NCI-H226 lung 99.9% | NCI-H322M lung 97.9% | HOP-62 NSCLC 93.7% | NCI-H460 lung 103% | HOP-92 NSCLC 78.2% | NCI-H522 lung 90.7% | A549/ATCC NSCLC 95.1% | 786-0 renal 93.6%

Cc1cc(=O)cc(C)n1-c1ccccc1
inactive: NCI-H23 lung 96.5% | NCI-H226 lung 96.3% | NCI-H322M lung 106% | HOP-62 NSCLC 99.6% | NCI-H460 lung 107% | HOP-92 NSCLC 90.6% | NCI-H522 lung 102% | A549/ATCC NSCLC 99.1% | 786-0 renal 90% | COLO 205 colon 106%
